The assay addresses T1, B1ALK7|Q14155-1|Q14155-5 (UniProt Q14155).
T1 sequence (whole entry): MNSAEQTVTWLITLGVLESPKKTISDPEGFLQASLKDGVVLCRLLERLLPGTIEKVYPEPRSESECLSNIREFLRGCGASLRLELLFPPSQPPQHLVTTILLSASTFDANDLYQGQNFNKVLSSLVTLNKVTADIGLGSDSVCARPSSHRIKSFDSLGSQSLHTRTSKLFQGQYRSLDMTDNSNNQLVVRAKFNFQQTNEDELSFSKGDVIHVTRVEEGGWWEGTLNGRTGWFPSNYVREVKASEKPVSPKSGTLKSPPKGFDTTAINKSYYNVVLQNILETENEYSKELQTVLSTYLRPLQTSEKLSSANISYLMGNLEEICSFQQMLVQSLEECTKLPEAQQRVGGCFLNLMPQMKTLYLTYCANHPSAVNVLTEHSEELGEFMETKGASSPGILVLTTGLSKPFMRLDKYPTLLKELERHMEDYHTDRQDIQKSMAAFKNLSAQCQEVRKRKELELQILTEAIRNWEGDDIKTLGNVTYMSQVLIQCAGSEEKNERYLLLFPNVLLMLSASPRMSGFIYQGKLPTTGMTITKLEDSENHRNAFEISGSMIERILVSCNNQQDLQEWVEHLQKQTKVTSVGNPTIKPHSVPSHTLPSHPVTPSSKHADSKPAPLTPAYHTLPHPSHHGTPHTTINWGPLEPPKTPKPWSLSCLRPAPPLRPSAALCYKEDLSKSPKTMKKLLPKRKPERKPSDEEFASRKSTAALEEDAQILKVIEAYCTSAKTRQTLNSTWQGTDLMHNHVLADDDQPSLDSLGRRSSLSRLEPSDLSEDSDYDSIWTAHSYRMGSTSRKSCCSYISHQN
The assay is described as follows: NP40-soluble protein abundance relative to vehicle (solubility fold change) (ratio); higher = more soluble protein in presence of GTP. The procedure:
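Solubility proteome profiling in Jurkat crude lysate. Lysate was treated with Mg-GTP (0.1-10 mM) for 10 min at room temperature and 3 min at 37 °C, then solubilised with 0.8% NP40 and benzonase, followed by ultracentrifugation. Proteins were quantified by TMT10 LC-MS/MS; the value is the NP40-soluble abundance relative to the NP40-processed vehicle, from 3 independent experiments.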

Each structure is given as a SMILES string. ± gives the standard deviation of the averaged measurements. About 5,400 targets were measured; listed, in parts, are those with the largest changes and a random draw of the rest.

For the molecule `Nc1nc2c(ncn2[C@@H]2O[C@H](COP(=O)(O)OP(=O)(O)OP(=O)(O)O)[C@@H](O)[C@H]2O)c(=O)[nH]1` [guanosine triphosphate], the NP40-soluble protein abundance by setting is: (concentration: 0.1mM) 0.994 ± 0.036; (concentration: 0.5mM) 0.9903 ± 0.0023; (concentration: 1mM) 1.004 ± 0.007; (concentration: 2mM) 1.01 ± 0.028; (concentration: 4mM) 0.996 ± 0.015; (concentration: 6mM) 0.9797 ± 0.0044. Besides, the NP40-soluble protein abundance reads like this: (concentration: 8mM) 1 ± 0.033; (concentration: 10mM) 0.977 ± 0.046.

The values above are taken from the supplement of paper PMC6411743.
